Among the data in PubChem BioAssay are composite z-score and z-score values, retold here.

The structures appear in SMILES notation. Active and inactive are the calls of the source.

Experiment [1] deals with Wnt5a (protein binding on small-molecule microarray). Briefly: small molecules binding Wnt5a protein – biophysical, small-molecule microarray, 635/667 nm fluorescence, primary screen (AID 1142).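 Also: fluorescence read at 667 nm with signal to noise per printed feature.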 Particulars: 635 nm fluorescence, higher = more signal.
Experiment [2] is described as follows: ATP-based viability of Huh7 replicon cells – cell-based, CellTiter-Glo luminescence, basal, 48 h, cytotoxicity control for HCV replication inhibitor project, primary screen (AID 1143).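 Also: Huh7 hepatoma cells carrying a hepatitis C replication reporter with no stimulus; test concentration not given here.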 Particulars: higher = more signal, called active from +8 up or from −8 down. (In antiviral work, replicon cells carry a viral genome segment that copies itself.)
Experiment [3] can be described thus: basal CRE-LacZ reporter activity in PC12 – cell-based, unstimulated, primary screen (AID 1145). Particulars: no forskolin, luminescence, 4.5 h, higher = more signal, called active from +8 up or from −8 down.
Experiment [4] in a line: forskolin-driven CRE-LacZ activity in PC12 – cell-based, CRE-LacZ reporter, forskolin-stimulated, primary screen (AID 1146).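 Also: PC12 cells with 6xCRE LacZ reporter stimulated by forskolin 10 µM; beta-galactosidase reporter signal reflecting CREB driven transcription.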 The following applies: luminescence, 4.5 h, higher = more signal, called active from +8 up or from −8 down.
The target of experiment [5] is Streptavidin (Streptomyces avidinii) (UniProt P22629). Nature of the experiment: compounds binding control protein streptavidin – biophysical, small-molecule microarray, 635/667 nm fluorescence, artefact control for SMM compound annotation, primary screen (AID 1147).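 Also: signal reflects streptavidin binding to arrayed compounds as a control protein.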 Particulars: higher = more signal.
Streptavidin (Streptomyces avidinii), sequence (P22629 whole entry, looked up): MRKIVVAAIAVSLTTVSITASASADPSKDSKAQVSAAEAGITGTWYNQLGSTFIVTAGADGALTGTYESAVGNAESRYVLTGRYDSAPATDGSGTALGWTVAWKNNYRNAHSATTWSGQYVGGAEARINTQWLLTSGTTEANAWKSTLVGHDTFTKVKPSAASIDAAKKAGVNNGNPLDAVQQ
Experiment [6] can be described thus: probe aInhba binding on compound microarray – biochemical, small-molecule microarray, 635/667 nm fluorescence, primary screen (AID 1148).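 Also: score merges 667nm spot fluorescence with signal-to-noise for antibody binding to printed compounds.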 Particulars: higher = more signal.
Experiment [7] deals with Torsin-1A (Homo sapiens) (UniProt O14656). Briefly: TOR1A wild-type binding on microarray – cell lysate, small-molecule microarray, lysate, 635/667 nm, primary screen (AID 1149). Particulars: COS7 hTOR1A-WT lysate, 635 nm fluorescence, higher = more signal.
Torsin-1A (Homo sapiens), sequence (O14656 whole entry, looked up): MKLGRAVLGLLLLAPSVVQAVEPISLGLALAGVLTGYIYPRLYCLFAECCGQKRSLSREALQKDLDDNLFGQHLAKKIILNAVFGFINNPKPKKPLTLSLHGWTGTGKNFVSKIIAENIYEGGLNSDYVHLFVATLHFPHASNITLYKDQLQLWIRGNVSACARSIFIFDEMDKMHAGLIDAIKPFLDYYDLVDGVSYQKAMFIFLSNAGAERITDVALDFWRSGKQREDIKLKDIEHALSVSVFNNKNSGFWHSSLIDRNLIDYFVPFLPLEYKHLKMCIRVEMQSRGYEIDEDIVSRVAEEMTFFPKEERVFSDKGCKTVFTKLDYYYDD
The target is the same in experiment [8]. Briefly: torsin A mutant lysate binding on microarrays – cell lysate, small-molecule microarray, COS7 lysate, 635/667 nm fluorescence, primary screen (AID 1150).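 Also: score pools 667 nm emission and signal to noise measuring lysate protein binding.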 Particulars: COS7 hTOR1A mutant lysate, 635 nm fluorescence, higher = more signal.
For experiment [9], the system named is Sonic hedgehog protein (Shh). Nature of the experiment: Sonic hedgehog microarray binding compounds – biochemical, small-molecule microarray, 635/667 nm fluorescence, primary screen (AID 1151).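 Also: Shh protein binding to compounds spotted on small-molecule microarray slides; score combines spot fluorescence intensity with signal-to-noise across triplicate slides.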 Particulars: 635 nm fluorescence, higher = more signal.
Experiment [10] can be described thus: optical density shifts of acrAB sulA E. coli – strain DRC41, OD650, 48 h, E. coli filamentation inducer project, primary screen (AID 1152).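 Also: E. coli MC1000 strain DRC41 lacking acrAB efflux pump and sulA.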 The following applies: higher = more signal, called active from +8 up or from −8 down.
Experiment [11] in a line: probe aLefty1 binding on compound microarray – biochemical, small-molecule microarray, 635/667 nm fluorescence, primary screen (AID 1153).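 Also: score merges spot fluorescence with signal-to-noise ratio from the scanned slide images.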 The following applies: higher = more signal.
Experiment [12] can be described thus: plasmodial surface anion channel blockers, osmotic lysis – cell-based, P. falciparum Indochina, OD700, 1 h, primary screen (AID 1154). Particulars: P. falciparum Indochina infected RBC osmotic lysis, higher = more signal, called active from +8 up or from −8 down.
The nature of experiment [13]: plasmodial surface anion channel blockers, osmotic lysis – cell-based, P. falciparum Indochina, OD700, 2 h, primary screen (AID 1155).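 Also: lysis reports solute entry through the parasite surface anion channel PSAC.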 Particulars: P. falciparum Indochina infected erythrocytes, higher = more signal, called active from +8 up or from −8 down.
Experiment [14] in a line: changes in parasitized red cell lysis, either direction – P. falciparum Indochina, OD700, 3 h, PSAC antagonist project, primary screen (AID 1156). Particulars: P. falciparum-infected erythrocytes, osmotic lysis, higher = more signal, called active from +8 up or from −8 down.
The nature of experiment [15]: plasmodial surface anion channel blockers, osmotic lysis – cell-based, P. falciparum Indochina, OD700, 18 h, primary screen (AID 1157). Particulars: P. falciparum Indochina infected erythrocytes, osmotic lysis OD700, 18 h; higher = more signal, called active from +8 up or from −8 down.
Experiment [16] in a line: S6 kinase pathway phospho-S6 level changes – cell-based, A549, cytoblot, luminescence, serum-stimulated, primary screen (AID 1158).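 Also: serum-stimulated A549 lung adenocarcinoma cells; signal is phosphorylated S6 detected by cytoblot immunostaining with HRP secondary.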 Particulars: 5 h, higher = more signal.
In experiment [17] the target is NADPH oxidase 2 (Homo sapiens) (UniProt P04839). Nature of the experiment: compounds shifting NOX2 Amplex Red fluorescence – cell-based, HEK293-NOX2, PMA-stimulated, NOX inhibitor project, primary screen (AID 1159). Also: test concentration not given here. The following applies: 45 min, higher = more signal, called active from +8 up or from −8 down.
NADPH oxidase 2 (Homo sapiens), sequence (P04839 whole entry, looked up): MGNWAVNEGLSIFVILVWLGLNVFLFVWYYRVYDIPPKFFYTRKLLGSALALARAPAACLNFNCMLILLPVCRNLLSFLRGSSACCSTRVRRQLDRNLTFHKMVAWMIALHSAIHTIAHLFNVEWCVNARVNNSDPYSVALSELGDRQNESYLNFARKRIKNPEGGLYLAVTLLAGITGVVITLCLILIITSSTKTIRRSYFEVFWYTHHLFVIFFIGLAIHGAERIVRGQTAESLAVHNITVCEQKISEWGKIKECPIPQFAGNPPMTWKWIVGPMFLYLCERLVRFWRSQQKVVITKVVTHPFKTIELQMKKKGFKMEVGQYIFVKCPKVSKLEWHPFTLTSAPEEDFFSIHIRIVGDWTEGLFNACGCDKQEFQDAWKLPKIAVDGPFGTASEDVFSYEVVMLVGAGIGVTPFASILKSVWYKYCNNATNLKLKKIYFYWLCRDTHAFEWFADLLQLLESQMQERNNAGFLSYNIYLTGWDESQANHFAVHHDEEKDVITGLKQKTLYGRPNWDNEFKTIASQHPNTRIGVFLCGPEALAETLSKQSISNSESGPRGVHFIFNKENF
For experiment [18], the target named is NADPH oxidase 4 (Homo sapiens) (UniProt Q9NPH5). Nature of the experiment: compounds shifting NOX4 Amplex Red fluorescence – cell-based, HEK293-NOX4, tetracycline-induced, NOX inhibitor project, primary screen (AID 1160). Particulars: HEK293-NOX4, Amplex Red H2O2 fluorescence, 45 min; higher = more signal, called active from +8 up or from −8 down.
NADPH oxidase 4 (Homo sapiens), sequence (Q9NPH5 whole entry, looked up): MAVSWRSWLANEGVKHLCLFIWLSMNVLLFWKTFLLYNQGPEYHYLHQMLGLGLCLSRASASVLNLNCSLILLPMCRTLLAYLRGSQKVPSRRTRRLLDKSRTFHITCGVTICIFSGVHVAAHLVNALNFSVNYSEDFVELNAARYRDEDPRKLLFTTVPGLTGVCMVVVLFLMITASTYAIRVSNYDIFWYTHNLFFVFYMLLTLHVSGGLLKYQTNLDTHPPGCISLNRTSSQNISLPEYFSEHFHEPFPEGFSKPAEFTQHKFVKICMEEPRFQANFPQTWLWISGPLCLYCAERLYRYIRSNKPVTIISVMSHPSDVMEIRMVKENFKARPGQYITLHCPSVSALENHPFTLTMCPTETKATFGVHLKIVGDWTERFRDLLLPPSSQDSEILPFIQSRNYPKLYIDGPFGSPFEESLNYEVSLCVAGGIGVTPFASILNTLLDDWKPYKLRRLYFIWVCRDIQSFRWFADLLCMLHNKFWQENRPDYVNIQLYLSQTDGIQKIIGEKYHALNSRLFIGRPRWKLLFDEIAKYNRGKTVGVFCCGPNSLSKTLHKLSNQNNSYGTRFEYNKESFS
For experiment [19], the target named is NADPH oxidase 5 (Homo sapiens) (UniProt Q96PH1). Briefly: compounds shifting NOX5 Amplex Red fluorescence – cell-based, HEK293-NOX5, NOX inhibitor project, primary screen (AID 1161). Particulars: HEK293-NOX5, ionomycin, 45 min, higher = more signal.
NADPH oxidase 5 (Homo sapiens), sequence (Q96PH1 whole entry, looked up): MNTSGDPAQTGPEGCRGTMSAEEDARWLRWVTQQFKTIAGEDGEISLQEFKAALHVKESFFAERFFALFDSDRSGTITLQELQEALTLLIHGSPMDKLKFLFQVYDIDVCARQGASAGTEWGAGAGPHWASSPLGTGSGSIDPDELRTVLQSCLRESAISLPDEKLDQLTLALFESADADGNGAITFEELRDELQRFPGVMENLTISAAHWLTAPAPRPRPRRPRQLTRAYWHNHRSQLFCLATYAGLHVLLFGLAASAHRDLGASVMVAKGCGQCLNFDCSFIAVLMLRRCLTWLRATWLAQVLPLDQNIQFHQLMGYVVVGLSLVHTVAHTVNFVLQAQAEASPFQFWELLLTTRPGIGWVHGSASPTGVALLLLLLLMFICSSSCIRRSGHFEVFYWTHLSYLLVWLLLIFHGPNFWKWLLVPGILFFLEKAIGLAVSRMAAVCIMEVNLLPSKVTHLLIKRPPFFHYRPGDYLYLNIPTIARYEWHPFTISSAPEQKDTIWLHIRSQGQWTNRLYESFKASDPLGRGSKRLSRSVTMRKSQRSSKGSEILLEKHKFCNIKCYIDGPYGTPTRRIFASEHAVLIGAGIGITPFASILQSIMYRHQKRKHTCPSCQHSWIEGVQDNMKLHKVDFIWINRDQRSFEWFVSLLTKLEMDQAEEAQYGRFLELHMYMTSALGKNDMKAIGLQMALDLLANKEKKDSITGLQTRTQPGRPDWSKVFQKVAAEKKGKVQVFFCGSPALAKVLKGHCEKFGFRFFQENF
A short description of experiment [20]: compound effects on lung adenocarcinoma cell viability – A549, calcein-AM fluorescence, 48 h, basal, profiling panel (AID 1162). Also: test concentration not given here. Particulars: higher = more signal.

Take `COCCOC(=O)N1C(=O)[C@@]2(c3cc(C#CCNC(N)=O)ccc31)[C@H](C(=O)NC[C@H](O)c1ccccc1)[C@H]1C(=O)O[C@H](c3ccccc3)[C@H](c3ccccc3)N1[C@@H]2c1ccc(O)cc1`: the composite z-score in experiment [1] is 0.226; in [5], 0.0489; in experiment [6], -0.128; in the experiment with Torsin-1A (Homo sapiens) [7], 0.397; with Torsin-1A (Homo sapiens) [8] it was 0.393; in [9] it was 0.746. In addition, in experiment [11], the composite z-score was -0.196. Moreover, the z-score is -1.19 (inactive) in experiment [2]; -1.02 (inactive) in experiment [3]; -0.899 (inactive) in experiment [4]; 2.05 (inactive) in experiment [10]; 0.532 (inactive) in [12]; -1.33 (inactive) in experiment [13]. Further, the z-score was 0.527 (inactive) in experiment [14]; -1.55 (inactive) in experiment [15]; 1.57 in [16]; 1.46 (inactive) in experiment [17]; 0.692 (inactive) in experiment [18]; 0.776 in experiment [19]. For the same compound, the z-score in experiment [20] was 0.834.
On to `CC(C)(C)OC(=O)CC[C@@]1(C(=O)NCc2ccccc2)N=C(c2ccc(OCCCO)cc2)O[C@@H]1c1ccccc1CN=[N+]=[N-]`, for which the composite z-score in [1] worked out at 1.14; in experiment [5], 1.17; in experiment [6] it was 0.156; with Torsin-1A (Homo sapiens) [7] it was 0.807; in the experiment with Torsin-1A (Homo sapiens) [8], 0.312; in [9], 0.285. In experiment [11], this compound yielded a composite z-score of -0.14. Besides, the z-score is -5.23 (inactive) in experiment [2]; 1.46 (inactive) in experiment [3]; -1.42 (inactive) in [4]; 2.4 (inactive) in experiment [10]; 26.3 (active) in experiment [12]; 16.7 (active) in experiment [13]. The z-score in experiment [14] was -0.187 (inactive); in experiment [15] it was 0.712 (inactive); in experiment [16] it was 2.07; in [17] it was -0.046 (inactive); in [18], -0.0643 (inactive); in experiment [19] it was -1.35. Further, the z-score in experiment [20] was 1.09.
Take `Cc1ccc(S[C@]2(C(=O)NCC(C)C)CC(=O)N(C(C)C)[C@@H]2c2ccc(CO)cc2)cc1`: the composite z-score in [1] was 0.114; in [5] it was -1.13; in experiment [6], 0.0464; with Torsin-1A (Homo sapiens) [7], 0.234; with Torsin-1A (Homo sapiens) [8], 0.0167; in experiment [9], -0.305. In experiment [11], the composite z-score was -0.191. Moreover, the z-score in [2] is -4.95 (inactive); in experiment [3] it was 0.182 (inactive); in experiment [4] it was -0.838 (inactive); in experiment [10], 2.67 (inactive); in [12] it was 1.73 (inactive); in experiment [13], -0.147 (inactive). Besides, the z-score is -0.651 (inactive) in [14]; -1.54 (inactive) in experiment [15]; 3.27 in experiment [16]; 0.827 (inactive) in experiment [17]; -0.881 (inactive) in experiment [18]; 0.137 in experiment [19]. In addition, the z-score in experiment [20] is -0.0169.
For the compound `CC(C)C(CO)N1C(=O)[C@@H]2[C@H]3C(=O)OCC=C[C@H]3OC23C=CCN(Cc2ccccc2)C(=O)[C@@H]13` (stereo not given in full), the composite z-score in [1] is -0.353; in [5], -1.32; in [6], -0.195; with Torsin-1A (Homo sapiens) [7] it was -0.411; in the experiment with Torsin-1A (Homo sapiens) [8], -1.02; in [9] it was 0.565. Moreover, the composite z-score in experiment [11] was -0.268. Moreover, the z-score in experiment [2] is -0.524 (inactive); in [3], 0.325 (inactive); in [4], 0.559 (inactive); in experiment [10] it was 1.64 (inactive); in [12], 0.379 (inactive); in experiment [13], -0.0407 (inactive). Moreover, the z-score was 1.32 (inactive) in [14]; -0.16 (inactive) in experiment [15]; -0.257 in experiment [16]; 1.5 (inactive) in [17]; 0.118 (inactive) in [18]; 1.61 in [19]. The z-score in experiment [20] was -0.769.
